Bioassay records: PubChem BioAssay, University of Kansas High Throughput Screening Laboratory
Pf apPOL inh = Pf-apPOL DNA polymerase inhibition | Recombinant Pf-apPOL, molecular beacon fluorescence, 1.5 h | inhibition, % at 10 µM | 210,000 compounds, 0.25% hits | AID 1794808
mHTT-CaM PPI inh = inhibitors of human mutant huntingtin-calmodulin interaction; P42858; AlphaScreen His-mHTT/GST-CaM binding, luminescence; inhibition, % at 15 µM; 190,000 compounds, 3.6% hits; AID 1671202;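 also: 0% = both proteins with DMSO and 100% = one protein alone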
* marks the source's active call; other numbers are inactive results. Sampled rows, rich in hits. Any-hit rate of the full collection: about 3.5%. Rule as the data show it: active = inhibition above about 50%; inactive = the rest.

For O=C(NC(Nc1cccc2cccnc12)C(Cl)(Cl)Cl)c1ccc(Br)cc1 (centres undefined) the results were Pf apPOL inh -10.5 and mHTT-CaM PPI inh 3.0.
`Cc1ccc(NC(=O)CSc2nc3c([nH]c4ccccc43)c(=O)n2C)cc1Cl` gave Pf apPOL inh 0.1 and mHTT-CaM PPI inh 18.0.
Screening COc1ccccc1NC(=O)N1CCc2nc(-c3ccc(Cl)cc3)ncc2C1 returned Pf apPOL inh -1.6 and mHTT-CaM PPI inh 3.6.
`CCN1C(=O)NC(=O)/C(=C/c2cn(CCOc3ccccc3C)c3ccccc23)C1=O` gave Pf apPOL inh -2.8 and mHTT-CaM PPI inh 61.0*.
COc1ccc(N2CCN3c4ccccc4CC(C(=O)N4CCOCC4)C3C2)cc1 (centres undefined) was read as Pf apPOL inh -2.0 and mHTT-CaM PPI inh 56.2*.
Screening O=C(c1ccc(OCC2CCCN2C(=O)c2ccc(F)cc2Cl)cc1)N1CCOCC1 (centres undefined) returned Pf apPOL inh 26.5 and mHTT-CaM PPI inh -0.4.
Screening Cc1c(C#N)c2ncnc(-c3ccccc3)c2n1Cc1ccccc1 returned Pf apPOL inh -0.9 and mHTT-CaM PPI inh 4.5.
For CCc1ccc(CNC(=O)CC2CCN(C(=O)c3[nH]c(C)c(C)c3C)CC2)cc1 the results were Pf apPOL inh 2.9 and mHTT-CaM PPI inh 15.7.
`COc1ccc(CCN2C(=O)CSC2c2ccc(Cl)c(Cl)c2)cc1OC` (centres undefined) gave Pf apPOL inh 4.3 and mHTT-CaM PPI inh 100.0*.
CC(C)Oc1ccc(CN2CCc3nc(Nc4ccc5c(c4)OCCO5)ncc3C2)cc1 was read as Pf apPOL inh -3.5 and mHTT-CaM PPI inh 71.8*.
`COc1ccc(C(NC(=O)C(C)C)c2ccc3cccnc3c2O)cc1OC` (centres undefined) gave Pf apPOL inh 3.4 and mHTT-CaM PPI inh 100.0*.
COc1ccccc1N(CC(=O)Nc1ccc(C)cc1)S(C)(=O)=O was read as Pf apPOL inh -5.8 and mHTT-CaM PPI inh 0.6.
For COc1cc(-c2csc(C)n2)ccc1O the results were Pf apPOL inh -0.4 and mHTT-CaM PPI inh -4.4.
`CCCNC1=C(N(C(C)=O)c2cccc(F)c2)C(=O)c2ccccc2C1=O` gave Pf apPOL inh -15.1 and mHTT-CaM PPI inh 27.1.
For CC1=C(C(=O)Nc2ccccn2)C(c2cccs2)C2=C(CC(C)(C)CC2=O)N1 (centres undefined) the results were Pf apPOL inh -4.2 and mHTT-CaM PPI inh -5.0.
O=C(CN1CCC2(CC1)N=C(c1ccccc1)C(=O)N2)Nc1cccc(C(F)(F)F)c1 was read as Pf apPOL inh -5.6 and mHTT-CaM PPI inh 96.0*.
O=C1NC(=O)/C(=C\c2cc(Br)c(Sc3ccc(Cl)cc3)o2)N1 was read as Pf apPOL inh -3.2 and mHTT-CaM PPI inh 26.0.
`CCCCCCSc1nnc(-c2ccco2)c(-c2ccco2)n1` gave Pf apPOL inh 3.5 and mHTT-CaM PPI inh 90.0*.
CN1CCN(CCNC(=O)c2ccc(N3CCNC(c4ccccc4)C3)nc2)CC1 (centres undefined) was read as Pf apPOL inh 0.5 and mHTT-CaM PPI inh 13.8.
COc1ccc(-c2cc3n(n2)CCCN(C(=O)c2cccnc2)C3)cc1 was read as Pf apPOL inh -0.9 and mHTT-CaM PPI inh -4.9.
`O=C1c2ccccc2NC(c2ccc(Cl)cc2)N1Cc1ccccc1` (centres undefined) gave Pf apPOL inh 16.5 and mHTT-CaM PPI inh -22.0.
For C=C(C)COc1ccc2c3c(c(=O)oc2c1C)CCCC3 the results were Pf apPOL inh -2.6 and mHTT-CaM PPI inh -13.0.
For CC1=C(C(=O)OC2CCCC2)C(c2ccc(C)cc2)C2=C(CC(C)(C)CC2=O)N1 (centres undefined) the results were Pf apPOL inh 0.9 and mHTT-CaM PPI inh -10.6.
Screening Cn1c2ccccc2c2c(C(=O)NCc3ccccn3)cn(C3CCCC3)c(=O)c21 returned Pf apPOL inh -2.2 and mHTT-CaM PPI inh 19.0.
Cc1ccccc1Cn1c(=N)n(CC(O)c2ccc(Cl)c(Cl)c2)c2ccccc21 (centres undefined) was read as Pf apPOL inh 0.5 and mHTT-CaM PPI inh 100.2*.
`CC(C)(Oc1ccc(Cl)cc1)C(=O)NCCc1ccccc1` gave Pf apPOL inh -0.4 and mHTT-CaM PPI inh -38.4.
Screening CC(=O)Nc1ccc(S(=O)(=O)Nc2ccc(Oc3ccccc3)cc2)cc1 returned Pf apPOL inh -22.2 and mHTT-CaM PPI inh 86.6*.
For COc1ccc(S(=O)(=O)Oc2ccc3c(c2)OC(=Cc2ccc4c(c2)OCO4)C3=O)cc1 the results were Pf apPOL inh -2.1 and mHTT-CaM PPI inh -33.5.
For CCc1cc(C2CCCN2Cc2cc(OC)ccc2OC)on1 (centres undefined) the results were Pf apPOL inh -4.2 and mHTT-CaM PPI inh 23.5.
C1=CCC(C2OCC3(CO2)COC(C2CC=CCC2)OC3)CC1 (centres undefined) was read as Pf apPOL inh -24.0 and mHTT-CaM PPI inh -16.0.
NC(=O)C1Cc2ccccc2N1C(=O)CSCc1ccccc1 (centres undefined) was read as Pf apPOL inh -3.3 and mHTT-CaM PPI inh 0.2.
Screening COc1cc(/C=C(\C#N)c2nn(-c3ccccc3)c(N)c2C#N)cc(OC)c1OC returned Pf apPOL inh -8.5 and mHTT-CaM PPI inh 49.4.
`N#CSC(CS(=O)(=O)c1cccc([N+](=O)[O-])c1)c1ccccc1` (centres undefined) gave Pf apPOL inh -7.4 and mHTT-CaM PPI inh 93.7*.
Screening COc1ccc(-c2csc(=Nc3ccccc3)n2CCCN(C)C)cc1 returned Pf apPOL inh 2.3 and mHTT-CaM PPI inh 45.0.
Screening CCC(=O)N1CCc2cc(OC)c(OC)cc2C1COc1ccc(OC)cc1 (centres undefined) returned Pf apPOL inh 2.0 and mHTT-CaM PPI inh 1.6.
For O=C(c1cc2ccccc2[nH]1)N1CCC(c2noc(-c3ccccc3)n2)CC1 the results were Pf apPOL inh 2.8 and mHTT-CaM PPI inh -5.2.
Cc1ccc(N=Cc2cc3ccccc3[nH]c2=O)cc1 was read as Pf apPOL inh -0.9 and mHTT-CaM PPI inh 57.0*.
Screening CCCN1C(=O)c2ccccc2CC1(C)C(=O)NCc1ccc(Cl)cc1 (centres undefined) returned Pf apPOL inh -2.4 and mHTT-CaM PPI inh -7.8.
O=c1oc(-c2cccc(Br)c2)nc2ccccc12 was read as Pf apPOL inh -4.2 and mHTT-CaM PPI inh -2.0.
For CCCCC[C@H]1CN(Cc2ccc(OC)cc2)C(=O)[C@@H]1CC(=O)NCc1ccccc1 the results were Pf apPOL inh 2.3 and mHTT-CaM PPI inh 53.6*.
Cc1ccc(NC(=O)c2ccc(NCCN)c([N+](=O)[O-])c2)cc1Cl was read as Pf apPOL inh -0.3 and mHTT-CaM PPI inh 53.8*.
For CN1CCc2c(sc3c2C(=O)NC(c2ccc(COc4ccc(Cl)c(Cl)c4)o2)N3)C1 (centres undefined) the results were Pf apPOL inh -9.6 and mHTT-CaM PPI inh 81.0*.
C=CS(=O)(=O)N(Cc1ccccc1)[C@H](CO)CC(C)C was read as Pf apPOL inh -6.5 and mHTT-CaM PPI inh -3.1.
`Cc1cc(C2CCCN2C(=O)c2cc(C(C)C)no2)on1` (centres undefined) gave Pf apPOL inh 0.6 and mHTT-CaM PPI inh -5.0.
For CN(Cc1ccccc1)Cc1ccc(O)cc1 the results were Pf apPOL inh -0.9 and mHTT-CaM PPI inh -4.3.
CCOc1cc(C=C2C(=O)c3ccccc3C2=O)cc(I)c1O was read as Pf apPOL inh -9.4 and mHTT-CaM PPI inh 58.0*.
COc1ccc(OCc2nc(C(=O)N3CCOCC3)cs2)cc1 was read as Pf apPOL inh 5.1 and mHTT-CaM PPI inh -0.4.
For CC1C(=O)N(Cc2cn(CCC3OCCCO3)nn2)CCS(=O)(=O)N1Cc1ccc(-c2ccc(F)nc2)cc1 (centres undefined) the results were Pf apPOL inh -14.3 and mHTT-CaM PPI inh 14.6.
